TDP1 cell noCPT – qHTS for Inhibitors of human tyrosyl-DNA phosphodiesterase 1 (TDP1): qHTS in cells in absence of CPT | DT40 Tdp1-/- hTDP1 cells, no CPT, ATP luminescence, 48 h | Potency, µM (series often up to 46.2 µM), for inactives: top-dose activity change, negative = growth inhibition, actives largely listed as inhibitors | 420,000 compounds, 15% hits; also: potency is read from the fitted curve at half-maximal effect; % is scaled to controls: 0 for no effect and ±100 for the full control effect; nearly all actives have a fitted effect of over 55% in size
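Growth of hTDP1-complemented DT40 Tdp1-knockout cells is measured by ATP luminescence after at least 48 hr compound exposure at 37 °C, with DMSO substituting for the 20 nM CPT used in the parallel screen.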
DT40 TDP1 CPT – growth inhibition of DT40 Tdp1-/-;hTDP1 cells with camptothecin (screen for TDP1 inhibitors); chicken DT40 Tdp1-/-;hTDP1 cells + 20 nM CPT, ATP luminescence, 48 h; Potency, µM (doses to about 46.2 µM), without a hit: at the highest dose activity change, negative = growth inhibition, most hits filed as inhibitors; 420,000 compounds, 12% hits; also: potency is read from the fitted curve at half-maximal effect; % is scaled to controls: 0 for no effect and ±100 for the full control effect; nearly all actives have a fitted effect of over 55% in size
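Chicken DT40 Tdp1-/- cells complemented with human TDP1, 400 cells/well, exposed to compounds plus 20 nM camptothecin for at least 48 h at 37 C; viability read as ATP content by CellTiter-Glo luminescence.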
IL-1B inflam inh – inflammasome signaling inhibition, IL-1 beta readout; THP-1 LPS/ATP IL-1B secretion, AlphaLISA, 16 h; stronger effect = lower value; activity change, % at 57.5 µM; 360,000 compounds, 4.7% hits; AID 743279; in the data active = activity change below about -50%; inconclusive = mostly about -30% to -49%; also: % is scaled to controls: 0 for no effect and ±100 for the full control effect
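Secreted IL-1B measured by AlphaLISA bead assay after 16 h compound exposure of THP-1 cells; compounds (final up to 57.5 uM) added 1 h before LPS (250 ng/mL) and ATP (1.25 mM) stimulation; lower signal means less secretion.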
TDP1 inh – inhibitors of human tyrosyl-DNA phosphodiesterase TDP1; Q9NUW8; recombinant TDP1, AlphaScreen DNA substrate cleavage; Potency, µM (doses to about 130 µM), for the others: at the top dose activity change, negative = inhibition, hits mostly inhibitors; 350,000 compounds, 0.28% hits; AID 485290; also: potency is read from the fitted curve at half-maximal effect; % is scaled to controls: 0 for no effect and ±100 for the full control effect; nearly all actives have a fitted effect of over 40% in size
Target sequence (Q9NUW8 whole entry, looked up): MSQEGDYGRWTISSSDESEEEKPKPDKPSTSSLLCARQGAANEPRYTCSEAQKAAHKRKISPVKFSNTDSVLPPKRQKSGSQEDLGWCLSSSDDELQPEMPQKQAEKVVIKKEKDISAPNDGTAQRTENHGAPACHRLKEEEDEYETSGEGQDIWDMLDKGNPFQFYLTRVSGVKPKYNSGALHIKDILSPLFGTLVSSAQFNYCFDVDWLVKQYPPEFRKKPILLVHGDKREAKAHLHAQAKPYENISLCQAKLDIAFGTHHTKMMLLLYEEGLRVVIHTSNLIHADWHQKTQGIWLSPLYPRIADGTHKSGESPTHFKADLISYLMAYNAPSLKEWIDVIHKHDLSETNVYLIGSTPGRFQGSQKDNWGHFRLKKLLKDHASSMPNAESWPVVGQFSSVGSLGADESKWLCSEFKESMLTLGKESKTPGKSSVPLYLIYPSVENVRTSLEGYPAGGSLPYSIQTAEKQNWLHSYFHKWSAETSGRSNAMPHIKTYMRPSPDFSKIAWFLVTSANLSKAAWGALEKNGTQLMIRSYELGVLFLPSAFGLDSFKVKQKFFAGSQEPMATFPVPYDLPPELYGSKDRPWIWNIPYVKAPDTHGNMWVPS
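Signal: AlphaScreen proximity between streptavidin donor and anti-FITC acceptor beads on intact substrate. Reaction: Tdp1 1 nM, substrate 15 nM final, 5 min RT after 15 min compound preincubation.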
HepG2 viability – counter-screen for TGF-b inhibitors: cytotoxicity in HepG2 cells; HepG2 CAGA-GFP viability, ATP luminescence, 18 h; 410,000 compounds, 0.76% hits; Potency, µM (doses to about 46.1 µM), for inactives: top-dose activity change, negative = cytotoxicity, hits mostly cytotoxic; also: potency is read from the fitted curve at half-maximal effect
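CellTiter-Glo luminescence gave cytotoxicity after 18 hours at 37 degrees C. The cells were HepG2 CAGA-GFP in 1% FBS DMEM, stimulated with 500 pg/mL TGF-beta after compound addition. %Activity was normalised to no-cell wells (complete cell-killing) and DMSO (no toxicity), and curves were fitted and classified.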
TGFb inhibitor – TGF-b pathway inhibition; HepG2 CAGA-GFP TGF-b/SMAD3 reporter, GFP fluorescence, 18 h; TGF-beta stimulated, 500 pg/mL final; Potency, µM (series often up to 46.1 µM), for inactives: at the top dose activity, negative = inhibition, hits mostly inhibitors; 410,000 compounds, 1.2% hits; also: potency is read from the fitted curve at half-maximal effect; % is scaled to controls: 0 for no effect and ±100 for the full control effect; nearly all actives have a fitted effect of over 65% in size
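HEPG2 CAGA-GFP cells (1000/well, DMEM with 1% FBS) were pre-incubated 2 h at 37 degrees C, given compound by pin tool, then stimulated with TGF-beta at 500 pg/mL final for 18 h before per-cell GFP fluorescence imaging.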
Starred values were filed as active, the others as inactive; ? = inconclusive; · = not tested or not shown; [ ] = another dose, or the depositor's remark. Only some compounds are listed: those with a hit (about 19% of all), similar ones and a draw of the others. Unless noted, calls follow the shape of the dose curve; as a rule, active = well fitted curve in the direction sought with a large enough effect; inconclusive = small, poorly fitted or top-dose-only effect, or another doubt; inactive = no such curve, though single readings can be large; an effect the other way counts as inactive or inconclusive.

SMILES | TDP1 cell noCPT | DT40 TDP1 CPT | IL-1B inflam inh | TDP1 inh | HepG2 viability | TGFb inhibitor
CS(=O)(=O)N1CCC(N2CCN(Cc3ccccc3)C(=O)C2=O)CC1 | -14% | 5% | · | 0% | 5% | -2%
COc1ccc(N=CC2CCCCC2=O)c([N+](=O)[O-])c1 (stereo not given) | ? | ? | -85* | · | -3% | 7%
Cc1cc(NCc2ccccn2)n2ncc(-c3ccccc3)c2n1 | 0.15µM* | 0.16µM* | -7 | 5% | -41% | ?
CCN(CC)CCCNC(=O)c1c2c(nc3ccccc13)C(=O)N(C1CCCCC1)C2 | -14% | -3% | · | -1% | -15% | 8%
CCOCCCNC(=O)c1cc(Nc2ccc(OC)cc2OC)nc2ccccc12 | -20% | ? | 2 | · | 3% | 0%
COC(CNC(=O)C1CCCN1C(=O)OCc1ccccc1)OC (stereo not given) | -8% | -15% | -13 | 3% | -4% | -9%
Nc1cccc(-c2c[nH]c3ncc(-c4cccnc4)cc23)c1 | 21µM* | 8.2µM* | -55* | · | -32% | ?
CCCn1nc([N+](=O)[O-])c(C(C#N)c2nc3ccccc3o2)c(Cl)c1=O (stereo not given) | -25% | ? | -82* | 3% | -33% | ?
CCCCNC(=O)C[C@@H]1C[C@@]2(C(=O)OC)CC(C)(C)CC=C2N(Cc2ccc3c(c2)OCO3)C1=O | ? | 16µM* | -16 | · | · | ·
CCC(=O)N1CCc2cc(Br)cc(S(=O)(=O)CCC(=O)N3CCN(c4cc(C)ccc4C)CC3)c21 | 4% | 17% | · | 3% | -28% | 4%
C/C(=C\C(=O)Nc1nccs1)c1ccccc1 | -11% | -16% | -9 | -8% | 0% | 2%
Cc1ccccc1NC(=O)COc1coc(CN2CCCc3ccccc32)cc1=O | 15µM* | 21µM* | -4 | -3% | -24% | 0%
CCc1cccc(NC(=O)C(Cc2ccccc2)NS(=O)(=O)c2cccs2)c1 (stereo not given) | 18µM* | ? | · | 9% | -18% | ?
COc1ccc(-c2cc(C(F)(F)F)nc(NCc3ccccc3)n2)cc1 | ? | 26µM* | · | -6% | -22% | -27%
O=c1oc2c3c4c(cc2s1)CCCN4CCC3 | -11% | -6% | -8 | 14µM* | -15% | -18%
Cc1nc2c(C(=O)NCCc3ccccc3)c[nH]n2c(=O)c1Cc1ccccc1F | ? | ? | · | 9% | -63% | ?
O=C(NC1CCCC1)c1cn(C2CCN(Cc3cccc4cccnc34)CC2)nn1 | -14% | -12%[9.04 µM] | · | · | · | ·
CN(C)c1ccc(/C=C/C(O)=C2/C(=O)N(C)C3(C)CC2c2ccccc2O3)cc1 (stereo not given) | · | · | · | 3% | · | ·
COc1ccc(OCC(=O)NCC(c2ccc(Cl)cc2)N2CCCCC2)cc1 (stereo not given) | ? | 21µM* | · | 1% | -24% | -26%
Cc1cc(/C=C2/C(=N)N3C(c4ccccc4)=CSC3=NC2=O)c(C)n1-c1ccc(Cl)cc1 | 3% | 6% | 11 | · | 3% | -4%
Cc1ccc(C)c(N2CCN(C(=O)CCS(=O)(=O)c3cc4c(cc3Cl)NC(=O)CO4)CC2)c1 | · | · | · | 5% | -20% | -18%
OC(c1ccccc1)C(Nc1ccccn1)c1ccccc1 (stereo not given) | ? | -7% | 0 | · | -1% | -1%
CCCn1c(/N=C/c2ccccc2O)nc2ccccc21 | ? | -5% | 19 | 2% | -3% | -5%
Cc1c(NC(=O)c2ccc(-c3ccc(F)cc3)o2)cccc1-c1nc2ncccc2o1 | 9.2µM* | 4.6µM* | · | 0%[12.3 µM] | 0% | -21%
CN(C)C(=O)c1ccc(NC(=O)Cn2nnnc2-c2ccccc2F)cc1 | 18µM* | 15µM* | · | 0% | 4% | -11%
SMILES | TDP1 cell noCPT | DT40 TDP1 CPT | IL-1B inflam inh | TDP1 inh | HepG2 viability | TGFb inhibitor
CC(OC(=O)CC(C)c1ccccc1)C(=O)Nc1ccc(Cl)cn1 (stereo not given) | 0% | 1% | 4 | -13% | -24% | 0%
CCCn1nc(NS(=O)(=O)c2ccccc2)c2cc3ccccc3nc21 | -3% | 2% | -3 | -1% | -4% | -23%
Cc1cc(/C=C2\C=Cc3ccccc32)cc(C)c1[N+](=O)[O-] | ? | ? | · | · | -27% | -10%
COc1ccc2c(=O)c(-c3ccccc3C)c(C)oc2c1 | 13µM* | ? | -23 | 9% | -33% | 4%
COc1cc(C)ccc1OCCCCNCc1ccccc1 | ? | -26% | -6 | · | -9% | -8%
CN1c2ccsc2/C(=N/NC(=O)c2c(F)cccc2F)CS1(=O)=O | -13% | -14% | 12 | 9% | -25% | -8%
CCc1ccc(C2C(C#N)=C(N)C(C#N)(C#N)C3=CCC(C(C)(C)C)CC32)cc1 (stereo not given) | 15µM* | ? | -58* | 0% | -109% | ?
CSc1cccc(NC(=O)C(C)Sc2ccc(C)cc2)c1 (stereo not given) | -14% | -7% | 34 | -6% | -20% | -14%
CC(C)CC(=O)Nc1cccc2c1C(=O)N(c1ccccc1)C2=O | 3% | 3% | 12 | 5% | 5% | 7%
COC(=O)[C@H](CCSC)NC(=O)c1ccc(NC[C@@H](N)CS)cc1-c1ccccc1 | · | · | · | 29% | · | ·
CC(=O)Cc1cc(O)c2ccccc2c1OC(=O)c1ccc(Br)cc1 | 21µM* | 21µM* | 0 | 7% | -118% | ?
COc1ccccc1/C=C(\C)C(=O)c1c(C)cc(C)[nH]c1=O | 13% | -1% | 0 | · | 7% | -6%
CN(Cc1ccc(Cl)cc1Cl)C(=O)c1cc(=O)c2ccccc2o1 | 23µM* | ? | -13 | 7% | -15% | -20%
CCOC(=O)c1nc(C)nc(Sc2n[nH]c(-c3cc(Cl)cc(Cl)c3)n2)c1C | ? | -9% | -12 | · | -6% | ?
